From PubChem BioAssay (NCI)
Compounds without any hit were thinned out: in the full panel of roughly 83,000, 20% have a hit.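 Each cell line was grown in a 96-well plate and treated with one concentration of compound for 48 hours. Values below 10 were considered active.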 Active and inactive are the calls of the source.

What follows are molecules tested on MDA-MB-468 breast (assay: NCI-60 one-dose screen, 48 h (100 = growth as untreated, 0 = no growth, -100 = all killed)). Settings: 10 µM unless noted.

Row | SMILES | growth
1 | CC(=O)c1c(C)nc(-c2cc(C)cc(Cl)c2)nc1-c1cccc(Oc2ccccc2)c1 | 60.8% (inactive)
2 | Cc1ccc(NC(=O)Nc2ccc(Nc3ncnc4sc5c(c34)CCOC5)cc2)cc1Cl | 102% (inactive)
3 | NC1=Nc2cc(OCCCN3Cc4ccccc4C3)c(OCC3CC3)cc2C12CCCC2 | 31.9% (inactive)
4 | CCCCCC(=O)Oc1ccc(/C(=C(\C)c2ccccc2)c2ccc(OCCN(CC)CC)cc2)cc1 | 61.5% (inactive)
